Assay [1] concerns the target Estrogen receptor (Homo sapiens) (UniProt P03372). Nature of the assay: qHTS assay for small molecule agonists of estrogen receptor alpha signaling (AID 588514).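 Also: 0% = vehicle only and 100% = reference agonist; nearly all actives have a fitted effect of over 70% in size.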 The method, boiled down:
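Efficacy is expressed against 20 nM 17-beta-estradiol (100%) and DMSO basal (0%); EC50 from Hill equation. Assay: beta-lactamase reporter in ER-alpha-UAS-bla HEK 293 cells, 18 h compound incubation, CCF4 detection.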
On the technique in general: qHTS replaces the single test concentration by a dilution series.

Assay [2] in a line: qHTS assay for small molecule antagonists of peroxisome proliferator-activated receptor delta signaling (AID 588535; active = well fitted inhibition curve with a large enough effect in the signal ratio, with a control signal flat, not every such curve was filed as active; the % refers to the signal ratio;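 as to max response: cells co-treated with a PPAR-delta agonist as stimulator during compound exposure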). The note with it: HEK293T PPARd-UAS-bla, beta-lactamase FRET ratio, 18 h; 460 nm channel. In outline:
(§1)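 Titrations were run on PPAR-delta-UAS-bla HEK293T cells in charcoal/dextran-stripped serum, incubated 18 h at 37 C. CCF4 fluorescence (460/530 nm) after 2 h RT; Hill equation yields IC50 and maximal response.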

Assay [3] deals with Peroxisome proliferator-activated receptor delta (Homo sapiens) (UniProt Q03181). The description is as above. In outline: as §1
Chain of Peroxisome proliferator-activated receptor delta (Homo sapiens) (Q03181 whole entry, looked up): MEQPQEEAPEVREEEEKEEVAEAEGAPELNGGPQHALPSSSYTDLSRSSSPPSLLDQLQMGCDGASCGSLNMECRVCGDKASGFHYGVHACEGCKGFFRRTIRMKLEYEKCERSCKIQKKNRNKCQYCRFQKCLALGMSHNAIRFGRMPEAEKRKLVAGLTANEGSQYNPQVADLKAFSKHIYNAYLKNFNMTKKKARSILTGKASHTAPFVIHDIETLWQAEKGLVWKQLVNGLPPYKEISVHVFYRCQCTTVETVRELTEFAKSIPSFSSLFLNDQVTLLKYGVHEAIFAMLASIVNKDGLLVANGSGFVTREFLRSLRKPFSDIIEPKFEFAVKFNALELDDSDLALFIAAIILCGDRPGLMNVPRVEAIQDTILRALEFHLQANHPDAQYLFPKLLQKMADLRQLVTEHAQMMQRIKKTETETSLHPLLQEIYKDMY
Assay [4] concerns the target Peroxisome proliferator-activated receptor gamma (Homo sapiens) (UniProt P37231). Nature of the assay: qHTS assay for small molecule agonists of peroxisome proliferator-activated receptor gamma signaling (AID 588536; active = well fitted curve in the direction sought with a large enough effect in the signal ratio, with a control signal flat, not every such curve was filed as active; the % refers to the signal ratio;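 also: 0% = DMSO basal wells and 100% = rosiglitazone at 2 µM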). The method, boiled down:
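This is an agonist-mode beta-lactamase reporter assay in HEK293 PPAR-gamma-UAS-bla cells with 1% charcoal/dextran FBS. Compound titrations ran 16 h at 37 C before CCF4 detection. EC50 and efficacy are Hill fits scaled to 2 uM rosiglitazone (100%) and DMSO basal.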

For assay [5], the target named is Vitamin D3 receptor (Homo sapiens) (UniProt P11473). In words: qHTS assay for small molecule antagonists of vitamin D receptor signaling (AID 588541).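 Also: receptor activated by calcitriol during compound treatment; series mostly up to about 77 µM; % is scaled to controls: 0 for no effect and ±100 for the full control effect.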 In outline: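 Antagonist-mode beta-lactamase reporter assay: HEK293T VDR-UAS-bla cells were exposed to titrated compound alongside 1-alpha,25-dihydroxyvitamin D3 at 3 nM final for 16 h. Values were normalized to the 50 nM agonist control and DMSO basal, with IC50 and efficacy from Hill equation fits.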
Chain of Vitamin D3 receptor (Homo sapiens) (P11473 whole entry, looked up): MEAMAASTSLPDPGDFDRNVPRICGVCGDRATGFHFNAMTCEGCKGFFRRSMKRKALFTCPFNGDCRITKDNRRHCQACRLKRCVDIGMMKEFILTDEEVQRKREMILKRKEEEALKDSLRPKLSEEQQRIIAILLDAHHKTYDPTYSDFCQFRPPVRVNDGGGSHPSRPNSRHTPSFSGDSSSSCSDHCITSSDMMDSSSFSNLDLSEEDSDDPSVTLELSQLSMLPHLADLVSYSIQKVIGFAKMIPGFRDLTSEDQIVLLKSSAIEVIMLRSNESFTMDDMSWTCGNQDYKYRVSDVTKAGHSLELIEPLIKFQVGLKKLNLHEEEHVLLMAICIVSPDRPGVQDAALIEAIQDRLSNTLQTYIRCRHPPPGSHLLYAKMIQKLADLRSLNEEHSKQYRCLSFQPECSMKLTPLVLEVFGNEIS

A short description of assay [6]: qHTS assay for small molecule agonists of retinoid X receptor alpha signaling (AID 588544).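 As to activation: 0% = DMSO basal wells and 100% = reference agonist.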 The note with it: HEK293T RXRa-UAS-bla, beta-lactamase reporter, 18 h; 530 nm emission.
In assay [7] the target is Retinoic acid receptor RXR-alpha (Homo sapiens) (UniProt P19793). Described as above.
Chain of Retinoic acid receptor RXR-alpha (Homo sapiens) (P19793 whole entry, looked up): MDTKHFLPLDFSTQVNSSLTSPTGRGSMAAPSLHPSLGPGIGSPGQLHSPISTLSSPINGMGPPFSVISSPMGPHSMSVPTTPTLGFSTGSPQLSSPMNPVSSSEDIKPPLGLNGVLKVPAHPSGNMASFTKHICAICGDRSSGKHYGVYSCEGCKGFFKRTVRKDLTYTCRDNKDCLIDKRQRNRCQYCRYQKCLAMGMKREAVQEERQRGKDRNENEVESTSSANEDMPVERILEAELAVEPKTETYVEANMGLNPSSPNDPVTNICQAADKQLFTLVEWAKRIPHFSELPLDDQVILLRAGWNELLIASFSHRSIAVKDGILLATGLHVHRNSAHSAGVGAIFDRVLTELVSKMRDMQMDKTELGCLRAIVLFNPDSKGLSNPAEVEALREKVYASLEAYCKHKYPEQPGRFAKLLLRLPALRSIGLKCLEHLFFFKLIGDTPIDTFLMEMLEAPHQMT
The target of assay [8] is Thyroid hormone receptor beta (Homo sapiens) (UniProt P10828). Nature of the assay: qHTS assay for small molecule agonists of thyroid hormone receptor beta signaling (AID 588545). The method, boiled down: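 In this cell-based screen, titrated compounds act on HEK 293 cells held in medium with 2% charcoal/dextran FBS, NEAA and pyruvate for 18 hrs at 37 C. Responses are expressed relative to T3 (10 nM) as 100% and basal DMSO as 0%.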
Chain of Thyroid hormone receptor beta (Homo sapiens) (P10828 whole entry, looked up): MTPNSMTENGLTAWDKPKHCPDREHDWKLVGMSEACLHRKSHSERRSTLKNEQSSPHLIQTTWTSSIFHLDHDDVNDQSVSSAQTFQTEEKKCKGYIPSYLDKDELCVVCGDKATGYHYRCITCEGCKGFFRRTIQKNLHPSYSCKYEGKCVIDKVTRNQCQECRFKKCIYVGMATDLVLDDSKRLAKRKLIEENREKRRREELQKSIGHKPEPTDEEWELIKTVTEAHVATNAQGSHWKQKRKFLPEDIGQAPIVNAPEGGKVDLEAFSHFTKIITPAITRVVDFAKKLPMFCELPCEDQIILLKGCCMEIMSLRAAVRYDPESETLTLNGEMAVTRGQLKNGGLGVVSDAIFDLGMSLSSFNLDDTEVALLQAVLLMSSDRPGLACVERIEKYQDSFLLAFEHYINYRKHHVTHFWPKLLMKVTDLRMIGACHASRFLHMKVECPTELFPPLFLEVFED

The target is the same in assay [9]. Nature of the assay: qHTS assay for small molecule antagonists of thyroid hormone receptor beta signaling (AID 588547; active = well fitted inhibition curve with a large enough effect in the signal ratio, with a control signal flat, not every such curve was filed as active; the % refers to the signal ratio;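 also: cells stimulated with 0.4 nM T3 agonist during compound exposure; series mostly up to about 77 µM; % is scaled to controls: 0 for no effect and ±100 for the full control effect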). The note with it: TR-UAS-bla HEK293, beta-lactamase ratio, antagonist mode, 18 h. In outline: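 Inhibition of T3-driven (0.4nM final) beta-lactamase reporter activity was measured over 0.59 nM to 92 uM compound after 18 h at 37 C. The cells were GripTite HEK293 TR-UAS-bla in charcoal/dextran-stripped serum, with CCF4 ratio read-out and IC50 from Hill fits.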

A short description of assay [10]: qHTS assay for small molecule activators of the p53 signaling pathway (AID 651743; active = well fitted activation curve with a large enough effect in the signal ratio, not every such curve was filed as active; the % refers to the signal ratio; also: series mostly up to about 92 µM; % of control where 0% means no effect). The note with it: HCT-116 p53RE-bla, beta-lactamase FRET ratio, 16 h; activation: stronger effect = higher value. The method, boiled down:
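After 16 hours compound treatment at 37 C, HCT-116 cells stably expressing p53RE-driven beta-lactamase were loaded with LiveBLAzer B/G FRET substrate for 2 hours at room temperature. Fluorescence intensity served as the p53 activation read-out.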

Assay [11] can be described thus: qHTS assay for environmental chemicals that activate the Aryl hydrocarbon Receptor (AhR) signaling pathway (AID 651777; active = well fitted curve in the direction sought with a large enough effect; an effect the other way counts as inactive or inconclusive; also: nearly all actives have a fitted effect of over 15% in size; also: potency is read from the fitted curve at half-maximal effect; as to activation: % of control where 0% means no effect). The note with it: 1A2-DRE human hepatoma cells, luciferase, 24 h; activation: stronger effect = higher value. In outline:
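Luminescence read-out: One-Glo added for 30 min at RT after 24 hr compound treatment (37 C, 5% CO2) of human hepatoma cells expressing a DRE/CYP1A2 promoter–luciferase reporter; increased signal indicates AhR activation.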

Assay [12] concerns the target Peroxisome proliferator-activated receptor alpha (Homo sapiens) (UniProt Q07869). Nature of the assay: qHTS assay for small molecule agonists of the peroxisome proliferator-activated receptor alpha (PPARalpha) signaling pathway (AID 651778; active = well fitted curve in the direction sought with a large enough effect; an effect the other way counts as inactive or inconclusive; also: % of control where 0% means no effect). The note with it: PathHunter PPARalpha complementation, chemiluminescence, 6 h; max response: stronger effect = higher value. In outline: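 Chemiluminescence from complemented enzyme reported PPARalpha activation in cells after 6 hr of compound treatment at 37 C. The detection reagent was incubated for 60 min at room temperature, and compounds were scored as agonists.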

Assay [13] is described as follows: qHTS assay for small molecule agonists of the antioxidant response element (ARE) signaling pathway measured by Nrf2-dependant transcriptional activity (AID 720636; active = well fitted curve in the direction sought with a large enough effect in the repeat runs; an effect the other way counts as inactive or inconclusive;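 also: HepG2 cells with an ARE-driven luciferase reporter; % of control where 0% means no effect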). In outline:
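HepG2 ARE-luc reporter line, 1% dialyzed FBS; 6 hr attachment at 37 C, compound pinned in, 16 hr at 37 C/5% CO2; ONE-Glo, 30 min RT, luminescence read.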

Assay [14] in a line: qHTS assay for small molecule agonists of the antioxidant response element (ARE) signaling pathway measured by Nrf2-dependant transcriptional activity - cell viability counter screen (AID 720653; active = well fitted curve in the direction sought with a large enough effect in the repeat runs; an effect the other way counts as inactive or inconclusive; also: % is scaled to controls: 0 for no effect and ±100 for the full control effect). The note with it: ARE-bla HepG2 viability, CellTiter-Glo ATP luminescence, 16 h; max response: stronger effect = lower value. In outline:
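Cytotoxicity counter screen: intracellular ATP quantified by CellTiter-Glo luminescence in the same ARE-bla HepG2 plates, after 16 h compound exposure and a 2 h beta-lactamase substrate step.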

Assay [15] is described as follows: qHTS assay for cell viability of HEK293 cells (AID 743288; active = well fitted curve in the direction sought with a large enough effect; an effect the other way counts as inactive or inconclusive; also: % is scaled to controls: 0 for no effect and ±100 for the full control effect; nearly all actives have a fitted effect of over 50% in size). The note with it: ATP luminescence (CellTiter-Glo), 18 h; max response: stronger effect = lower value. The method, boiled down:
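Quantitative high-throughput screen: compounds were pinned onto parental HEK293 cells (2,000 per well) after a minimum 5 h settling at 37 C, incubated 18 h at 37 C, and intracellular ATP measured by luciferase luminescence.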

Assay [16] is described as follows: qHTS assay for cell viability of the p53RE-bla HCT-116 cell line (AID 743292; active = well fitted curve in the direction sought with a large enough effect; an effect the other way counts as inactive or inconclusive; also: % is scaled to controls: 0 for no effect and ±100 for the full control effect; nearly all actives have a fitted effect of over 55% in size). In outline: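 Luminescent ATP quantitation (CellTiter-Glo) served as the viability read-out; reagent was added after 16 h compound exposure at 37 C and read after 30 min at room temperature. Cells: p53RE-bla HCT-116, 4,000 per well.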
The target in assay [17] is Nuclear receptor subfamily 1 group I member 2 (Rattus norvegicus) (UniProt Q9R1A7). In words: qHTS assay for small molecule activators of the rat pregnane X receptor (rPXR) signaling pathway (AID 651751; call rule not given here; also: 0% is about no effect). The note with it: rPXR reporter cells, luciferase (One-Glo), 24 h.
Chain of Nuclear receptor subfamily 1 group I member 2 (Rattus norvegicus) (Q9R1A7 whole entry, looked up): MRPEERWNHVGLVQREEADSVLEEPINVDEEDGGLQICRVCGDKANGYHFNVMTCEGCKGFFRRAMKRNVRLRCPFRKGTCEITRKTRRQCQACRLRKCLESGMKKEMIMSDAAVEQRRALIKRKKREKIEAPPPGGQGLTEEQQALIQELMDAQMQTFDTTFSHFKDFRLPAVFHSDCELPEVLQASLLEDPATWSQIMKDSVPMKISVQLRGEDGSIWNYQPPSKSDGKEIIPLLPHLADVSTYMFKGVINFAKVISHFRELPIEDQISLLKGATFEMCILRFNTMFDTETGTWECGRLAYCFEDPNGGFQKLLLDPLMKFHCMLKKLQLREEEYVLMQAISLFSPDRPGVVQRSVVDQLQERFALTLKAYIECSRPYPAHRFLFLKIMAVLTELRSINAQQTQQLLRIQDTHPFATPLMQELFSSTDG
The nature of assay [18]: qHTS assay for small molecule activators of the human pregnane X receptor (PXR) signaling pathway (AID 720659; call rule not given here; also: 0% is about no effect).
Assay [19] is described as follows: qHTS assay for small molecule antagonists of retinoid X receptor alpha signaling (AID 588546; active = well fitted inhibition curve with a large enough effect in the signal ratio, with a control signal flat, not every such curve was filed as active; the % refers to the signal ratio;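 also: cells stimulated with 9-cis-retinoic acid as agonist; % is scaled to controls: 0 for no effect and ±100 for the full control effect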). The note with it: HEK293T RXRa-UAS-bla, beta-lactamase ratio, antagonist mode; measured here: W530 green channel, cytotoxicity proxy. In outline:
(§2)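 Beta-lactamase reporter inhibition, read as CCF4 fluorescence ratio (ex 405, em 460/530 nm) after 2 h at RT. HEK293T UAS-bla cells, 2500/well, were stimulated with 9-cis-RA at 500 or 100 nM final alongside test compound for 18 h at 37 C.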

Assay [20] has as its target Retinoic acid receptor RXR-alpha (Homo sapiens) (UniProt P19793). The description is as above. The note with it: HEK293T RXRa-UAS-bla, beta-lactamase ratio, antagonist mode. In outline: as §2

Each structure is given as a SMILES string. Several values for one entry are separate records, joined by “and”; a condition that tells them apart may be missing. Identical values can stand only once. Inconclusive results are not listed. Activity calls are given as the source filed them. Unless noted, calls follow the shape of the full dose curve.

Chain of Peroxisome proliferator-activated receptor gamma (Homo sapiens) (P37231 whole entry, looked up): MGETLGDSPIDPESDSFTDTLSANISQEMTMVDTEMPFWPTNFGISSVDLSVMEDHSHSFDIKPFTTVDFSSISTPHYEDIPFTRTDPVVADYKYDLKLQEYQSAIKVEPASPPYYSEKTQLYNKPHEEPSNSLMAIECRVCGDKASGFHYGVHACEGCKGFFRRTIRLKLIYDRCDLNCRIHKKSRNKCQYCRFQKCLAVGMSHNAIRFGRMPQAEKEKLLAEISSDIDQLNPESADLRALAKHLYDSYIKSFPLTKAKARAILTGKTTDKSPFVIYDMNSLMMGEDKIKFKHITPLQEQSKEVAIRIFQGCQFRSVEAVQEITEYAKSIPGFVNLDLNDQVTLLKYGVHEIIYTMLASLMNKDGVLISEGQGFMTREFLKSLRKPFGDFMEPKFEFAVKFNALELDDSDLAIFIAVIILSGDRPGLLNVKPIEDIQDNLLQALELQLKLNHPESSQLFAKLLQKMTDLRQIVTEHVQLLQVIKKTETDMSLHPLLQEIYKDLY
Chain of Peroxisome proliferator-activated receptor alpha (Homo sapiens) (Q07869 whole entry, looked up): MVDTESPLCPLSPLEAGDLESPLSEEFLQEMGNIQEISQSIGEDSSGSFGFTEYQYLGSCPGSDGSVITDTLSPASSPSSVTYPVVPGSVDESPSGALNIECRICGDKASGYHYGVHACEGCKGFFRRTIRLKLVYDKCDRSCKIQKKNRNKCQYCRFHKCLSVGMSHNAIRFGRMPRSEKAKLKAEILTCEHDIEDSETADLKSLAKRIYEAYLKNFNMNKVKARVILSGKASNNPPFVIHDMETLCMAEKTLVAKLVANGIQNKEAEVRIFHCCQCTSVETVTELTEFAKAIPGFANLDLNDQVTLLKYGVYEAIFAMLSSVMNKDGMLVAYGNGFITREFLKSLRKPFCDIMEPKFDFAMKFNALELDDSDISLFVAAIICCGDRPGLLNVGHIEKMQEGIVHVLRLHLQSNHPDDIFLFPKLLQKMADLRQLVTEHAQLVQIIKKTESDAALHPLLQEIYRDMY
Chain of Estrogen receptor (Homo sapiens) (P03372 whole entry, looked up): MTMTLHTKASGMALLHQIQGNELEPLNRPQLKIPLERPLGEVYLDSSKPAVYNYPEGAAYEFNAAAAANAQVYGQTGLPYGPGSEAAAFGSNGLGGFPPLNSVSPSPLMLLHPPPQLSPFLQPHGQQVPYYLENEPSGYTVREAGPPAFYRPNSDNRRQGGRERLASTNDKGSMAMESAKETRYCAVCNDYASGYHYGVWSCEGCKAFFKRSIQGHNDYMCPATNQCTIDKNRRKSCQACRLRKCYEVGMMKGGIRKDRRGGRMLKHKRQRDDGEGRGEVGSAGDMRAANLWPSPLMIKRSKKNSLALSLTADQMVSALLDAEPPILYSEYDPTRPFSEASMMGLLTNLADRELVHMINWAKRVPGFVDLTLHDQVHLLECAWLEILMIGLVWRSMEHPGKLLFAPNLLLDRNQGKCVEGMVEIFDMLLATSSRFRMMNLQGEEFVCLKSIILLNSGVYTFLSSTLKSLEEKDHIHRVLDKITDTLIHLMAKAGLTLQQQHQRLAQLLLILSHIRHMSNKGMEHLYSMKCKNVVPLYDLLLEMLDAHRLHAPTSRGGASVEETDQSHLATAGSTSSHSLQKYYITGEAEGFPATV

For the compound `CN(C)c1nc(=O)n(C2CCC(O)CC2)c(=O)n1C` (stereo unspecified), the Potency entry in [1], in [3], in assay [5], in assay [7], in assay [8] and in assay [13] was “inactive” in each case. Further, the Potency result in assay [16] is “inactive”. Also, the max response in [2] was 20.4%; in [6] it was -9.86%; in assay [12], -3.35% (inactive); in assay [14], 6.16% (inactive); in [15] it was -7.57% (inactive); in assay [17], -1.79% (inactive). The outcome in assay [4] and in assay [18] was inactive. The activity change % (negative = inhibition) in [9] was 11.1% (inactive). Moreover, the activation in assay [10] is 2.9% (inactive); in assay [11] it was -0.637% (inactive).

On to `CCCCOC(=O)[C@@H](C)Oc1ccc(Oc2ccc(C(F)(F)F)cn2)cc1`, for which the Potency entry in assay [1], in assay [3], in assay [5], in assay [7], in assay [8] and in [13] was “inactive” in each case. Further, the Potency result in assay [16] is “inactive”. In addition, the max response in assay [2] was 35.2% and 48.6%; in assay [6], -3.89% and -1%; in assay [19] it was -5.61% and -1.04%; in assay [20], 9.28% (inactive) and -16% (inactive); in assay [12], -0.0053% (inactive) and -0.638% (inactive); in assay [14], -10.9% (inactive) and -13.9% (inactive). The max response is -10% (inactive) and -13.5% (inactive) in assay [15]; -5.37% (inactive) and -2.58% (inactive) in assay [17]. Further, in [4], the compound was called inactive. In addition, the activity change % (negative = inhibition) in [9] is 6.28% (inactive) and 7.31% (inactive). For the same compound, the activation in [10] is -5.64% (inactive) and -5.4% (inactive); in assay [11] it was -0.836% (inactive) and 0.498% (inactive).

On to `CC(=O)N(CCN(C(C)=O)C(C)=O)C(C)=O`, for which the Potency entry in [1], in assay [3], in assay [5], in [7], in assay [8] and in assay [13] was “inactive” in each case. Moreover, the Potency result in [16] is “inactive”. Moreover, the max response in assay [2] is 30.1%; in [6], -4.71%; in [19], -2.01%; in assay [20], -5.17% (inactive); in assay [12], 0.299% (inactive); in assay [14], -1.28% (inactive). Also, the values for the max response in assay [15] and in assay [17] were -0.359% (inactive) and -0.996% (inactive), respectively. Also, the outcome in assay [4] and in assay [18] was inactive. For the same compound, the activity change % (negative = inhibition) in [9] was -8.71% (inactive). In addition, the activation in assay [10] was 0.892% (inactive); in [11], -3.27% (inactive).

As for `CC(=O)Nc1ccc(N=Nc2cc(C)ccc2O)cc1`, the Potency result in assay [1], in assay [3], in [7], in assay [8] and in assay [16] was “inactive” throughout. For the same compound, the max response in assay [2] was 14%; in [6] it was 3.3%; in assay [19], -4.33%; in [20], -20.6% (inactive); in assay [12], -3.57% (inactive); in [14], 1.65% (inactive). Also, the max response in assay [15] was -16.4% (inactive); in assay [17], 1.28% (inactive). Moreover, the activation in assay [10] is -6.18% (inactive). The Potency in assay [11] is 4.47 µM (active).

Take `CC(C)=CCC[C@@H](C)[C@H]1CC[C@@]2(C)C3=C(CC[C@]12C)[C@@]1(C)CC[C@H](O)C(C)(C)[C@@H]1CC3`: the Potency result in assay [1], in assay [3], in assay [5], in [7], in [8] and in [13] was “inactive” in each case. The Potency result in assay [16] is “inactive”. In addition, the max response in assay [2] was 37.7%; in [6], -27.3%; in assay [19], 0.0546%; in [20], 8.2% (inactive); in assay [14], 3.07% (inactive); in assay [15], -4.2% (inactive). In addition, the max response in [17] is 0.187% (inactive). Also, the result in assay [4] and in assay [18] was inactive. In assay [9], the activity change % (negative = inhibition) was -4.34% (inactive). Moreover, the activation is 2.67% (inactive) in [10] and 1.89% (inactive) in assay [11].

The values above are taken from PubChem BioAssay (NCATS).
